Bioassay records (PubChem BioAssay)
Sampled rows, rich in hits. Any-hit rate of the full collection: about 12%.
USP17 block: inhibitors of human USP17 deubiquitinase; Ubiquitin carboxyl-terminal hydrolase 17-like protein 5 (Homo sapiens), A8MUK1; purified USP17, Ub-rhodamine cleavage fluorescence, 3 h; inhibition, % at 50 µM; actives 6.5% (n = 47,000); AID 1645855, 2021
OTUD3 inh: inhibitors of human OTUD3 deubiquitinase. inhibition, % at 25 µM. actives 0.7% (n = 47,000). purified OTUD3, Ub-rhodamine fluorescence, 2 h. OTU domain-containing protein 3 (Homo sapiens), Q5T2D3
USP30 block: inhibitors of human USP30 deubiquitinase; AID 1645860, 2021; actives 5.3% (n = 47,000); inhibition, % at 25 µM; purified USP30, Ub-rhodamine cleavage fluorescence
Target sequence (Q70CQ3 whole entry, looked up): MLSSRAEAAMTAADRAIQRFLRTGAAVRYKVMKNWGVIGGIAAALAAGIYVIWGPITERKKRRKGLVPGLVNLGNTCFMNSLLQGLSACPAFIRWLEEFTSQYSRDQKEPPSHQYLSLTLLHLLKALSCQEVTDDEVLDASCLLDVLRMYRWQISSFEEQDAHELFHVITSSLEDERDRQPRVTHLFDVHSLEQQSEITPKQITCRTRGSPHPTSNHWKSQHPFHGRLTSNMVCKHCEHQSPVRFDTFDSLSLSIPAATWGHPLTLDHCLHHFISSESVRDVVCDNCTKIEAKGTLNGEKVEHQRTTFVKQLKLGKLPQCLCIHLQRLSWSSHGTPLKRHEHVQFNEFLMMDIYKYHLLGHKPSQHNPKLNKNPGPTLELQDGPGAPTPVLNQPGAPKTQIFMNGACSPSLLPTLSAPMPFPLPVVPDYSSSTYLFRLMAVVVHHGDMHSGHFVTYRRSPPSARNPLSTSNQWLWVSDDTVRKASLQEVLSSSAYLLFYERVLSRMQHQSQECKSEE
USP28 inh: inhibitors of human USP28 deubiquitinase | inhibition, % at 25 µM | actives 3% (n = 47,000) | purified USP28, Ub-rhodamine cleavage fluorescence, 30 min | AID 1645857, 2021 | Ubiquitin carboxyl-terminal hydrolase 28 (Homo sapiens), Q96RU2
* hit, by the source's call; . = not tested or not shown. Cut-off read from the data, not from the text of the source: active = inhibition above about 30%; inactive = the rest.

SMILES	USP17 block	OTUD3 inh	USP30 block	USP28 inh
Cc1cccc(-n2nnc(C(=O)Nc3ccc(F)cc3)c2C)c1	18.9	15.9	31.5*	18.6
COc1cc(C)c(NC(=O)c2cc(-c3ccccc3)c(N3CCOCC3)s2)cc1OC	59.0*	-1.8	-9.8	18.7
O=C(O)CNC(=O)[C@H](Cc1ccccc1)NC(=O)N1CCn2c1nc1ccccc12	1.8	5.3	2.1	4.5
CCOc1ccc(NC(=O)Cn2c(=O)n(CCCCCC(=O)NCc3ccc(F)cc3)c(=O)c3sccc32)cc1	42.9*	31.9*	48.6*	21.4
CN1CCN(c2ccc(NC(=O)Nc3ccc(C(F)(F)F)cc3)cc2)CC1	6.4	4.9	11.2	13.1
O=C1NC2(CCN(S(=O)(=O)c3ccc(F)c(Cl)c3)CC2)Nc2ccccc21	49.9*	-2.6	-1.9	-7.2
COc1cccc(C(C)NC(=O)c2snc(-c3ccncc3)c2N)c1 (stereo not drawn)	-65.9	-10.9	-19.4	-9.0
Cc1ccc(CN2C[C@@H]3c4nc(N(C)C)ncc4CS(=O)(=O)[C@@H]3C2)cc1	-3.3	6.1	30.5*	7.5
O=C1NC2(CCN(C(=O)CSc3ccncc3)CC2)Nc2ccccc21	11.7	4.2	4.6	2.4
Cc1ccc(-c2cc3nc(NCCc4ccncc4)ccn3n2)cc1	3.3	-17.5	-29.6	-2.1
Cc1nc2c(-c3ccccc3)noc2c(=O)n1CC(=O)O	7.9	20.7	31.2*	7.7
N#Cc1ccc(Sc2ccccc2)c(NC(=O)c2ccc(F)cc2)c1	18.5	21.3	30.7*	20.4
CC(C)c1nc2sc3c(SCC(=O)N4CCOCC4)ncnc3c2c2c1CCC2	-24.2	-3.9	-8.6	34.7*
COc1cccc(/C=C/C(=O)Nc2ccc(C)c(Cl)c2)c1	26.0	16.2	40.1*	64.8*
O=S(c1ccc2ccccc2c1)c1cnns1 (stereo not drawn)	-8.3	34.4*	25.5	14.1
COc1ccc(C(C(=O)NC2CCCCC2)N(C(=O)Cn2nnc3ccccc32)c2ccc(S(=O)(=O)N3CCC(C)CC3)cc2)cc1O (stereo not drawn)	4.6	-5.1	32.7*	6.2
Cc1ccc(C)c(NC(=O)NCCc2cn(C)c3ncccc23)c1	36.7*	4.9	18.4	16.7
O=C(c1ccccc1)N1CC[C@@H]2CO[C@@H](CNc3ncccn3)[C@@H]2C1	-6.0	0.6	3.1	0.9
CCCCNC(=O)c1ccc2c(c1)OCCO2	-10.5	-3.9	-2.3	-0.6
O=C(NC1CCN(Cc2ccccc2)CC1)c1[nH]nc2c1CCc1ccccc1-2	-7.5	-24.9	-49.3	62.1*
O=C(Cn1cc(C(=O)C(F)(F)F)c2ccccc21)N1CCc2ccccc21	52.3*	23.4	36.8*	27.8
CC(=O)[C@H]1c2c(c(O)c3c(O)cccc3c2-c2c3c(c(O)c4c(O)cccc24)C(=O)C[C@](C)(O)[C@H]3C(C)=O)C(=O)C[C@]1(C)O	78.0*	29.8	-20.4	29.6
N#Cc1ccc(C(=O)N2CCCC2c2nc(-c3ccc(F)cc3F)no2)cc1 (stereo not drawn)	0.9	4.9	25.4	9.1
Cn1ncc2c(=O)n(Cc3cccc(Cl)c3)cnc21	9.5	12.1	26.5	65.1*
O=[N+]([O-])c1ccc(-c2nc3ccccn3c2Br)cc1	38.6*	12.0	44.1*	7.1
SMILES	USP17 block	OTUD3 inh	USP30 block	USP28 inh
CCOc1cccc(C(=O)Nc2nc(-c3ccc(OCC)c(OC)c3)ns2)c1	17.7	12.5	6.4	4.3
COCCN1Cc2cccc(C(=O)NCc3ccccc3OC)c2C1=O	-10.1	-0.5	6.5	11.1
O=C1CSCC(=O)N1c1ccc2c(c1)OCO2	.	-2.3	-3.9	5.3
CC(C)c1cc(NCc2ccco2)n2nc(-c3cccnc3)nc2n1	31.3*	16.2	36.6*	16.1
CC(C)CCCCCCCCCCC(=O)N(C)[C@H](CO)C(=O)N[C@H](C)C(=O)NCC(=O)N(C)C1C(=O)N[C@@H](C)C(=O)NC(C(=O)O)Cc2ccc(O)c(c2)-c2cc1ccc2O (stereo partly drawn)	6.8	6.2	33.2*	56.0*
CCCC(=O)N1CCCC1c1nnc(C(=O)Nc2cccc(F)c2)s1 (stereo not drawn)	-0.3	3.8	9.9	14.1
CC(C)c1nc2sc3c(NCCCN4CCOCC4)ncnc3c2c2c1CCC2	-10.6	-7.3	-42.6	47.9*
Cn1c(=O)c2c(ncn2CC(=O)OCC(=O)Nc2cccc(Cl)c2)n(C)c1=O	5.0	4.3	5.3	10.7
O=C(NCc1ccco1)c1ccc(Cn2c(SCc3ccccc3)nc3ccncc32)cc1	88.2*	74.8*	74.1*	71.6*
CC(=O)c1ccc(S(=O)(=O)N(Cc2ccc(C(=O)NC3CC3)cc2)C2CC2)cc1	27.1	14.1	30.1*	15.1
COc1ccc(CNC(=O)Cn2cnc3ccccc32)cc1OC	1.0	-3.9	-4.8	-5.7
